A selection: hits, their analogues and other compounds. The true share with any hit is near 6.7%.
Autofluor counter: counter-screen for toxin protease inhibitors: compound fluorescence; compound autofluorescence counterscreen, microsphere flow cytometry; hits give high values; fluorescence intensity (test concentration not listed); 360,000 compounds, 3.1% hits; in the data active means fluorescence intensity above about 16000; inconclusive means no clear call, values can overlap the other calls
Anthrax LF prot: Bacillus anthracis LF protease inhibitors, primary screen, biochemical, multiplex microsphere, MLPCN library; inhibition, % at 10 µM; AID 588501, 2011; Lethal factor (Bacillus anthracis), P15917; multiplex microsphere protease cleavage assay; 360,000 compounds, 0.12% hits; further: plate controls were buffer without enzyme for full effect and enzyme alone for no effect
FBA Mtb inh: Mtb FBA enzyme inhibitors, primary screen, biochemical, fluorescence, strain H37Rv | inhibition, % at 1 µM | Fructose-bisphosphate aldolase (Mycobacterium tuberculosis (strain ATCC 25618 / H37Rv)), … | 360,000 compounds, 2.3% hits | purified M. tuberculosis FBA, fluorescence read-out; in the data active means inhibition above about 27%;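 further: 0% = vehicle and 100% = reference inhibitor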
BoNT-F LC inh: BoNT/F light chain protease inhibitors, primary screen, biochemical, flow cytometry, MLPCN library; Botulinum neurotoxin type F light chain protease (Clostridium botulinum); Multiplex microsphere protease cleavage assay; inhibition, % at 10 µM; 360,000 compounds, 0.22% hits; AID 588497, 2011; in the data active means inhibition above about 35%, passing the limit was not always enough; inconclusive means no clear call, values can overlap the other calls; further: plate controls were buffer without enzyme for full effect and enzyme alone for no effect
BoNT-A LC inh2: BoNT/A light chain protease inhibitors, primary screen, biochemical, flow cytometry, MLPCN library | Botulinum neurotoxin type A light chain protease (Clostridium botulinum A str. ATCC 3502) | multiplex microsphere protease substrate cleavage | inhibition, % at 10 µM | 360,000 compounds, 0.17% hits | AID 588499, 2011; further: plate controls were buffer without enzyme for full effect and enzyme alone for no effect
GDH-TPI counter: GDH-TPI coupling enzyme inhibitors, primary screen, artefact control for M. tuberculosis FBA inhibitor project, biochemical, absorbance, full deck. 360,000 compounds, 1.2% hits. GDH-TPI coupled enzyme counterscreen, NADH absorbance. inhibition, % at 4.8 µM; in the data active means inhibition above about 30%;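 further: 0% = DMSO wells and 100% = wells lacking the enzyme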
* = called active by the depositor; ? = inconclusive; . = no result given; + = active, no number. Unless noted, no stated cut-off is given here; in the data, active means inhibition above about 30%; inconclusive means no clear call, values can overlap the other calls; inactive means below that.

SMILES	Autofluor counter	Anthrax LF prot	FBA Mtb inh	BoNT-F LC inh	BoNT-A LC inh2	GDH-TPI counter
NCCCC[C@H]1CNC(=O)C(=O)N1CC1CCCCC1	3064	-4	-2	-4	0	12
O=C(Nc1cccc2ncccc12)c1ccc2c(c1)OCCO2	3051	-3	-1	-4	0	4
O=C(O)CCCCCCNC(=O)c1cncc(O)c1	4507	-5	18	-3	1	10
CCCNC(=O)c1cc(S(=O)(=O)N2CCc3ccccc32)ccc1F	16850*	0	1	-4	-3	7
O=c1c(-c2nnc(SCc3ccc(Cl)cc3)o2)cccn1Cc1ccccc1	22587*	0	176*	1	1	23
CC(Cc1ccccc1)N(C)CC1C(=O)C2CCC1C2 (stereo unspecified)	4349	-8	2	0	0	4
Cc1cc(NC(=O)Nc2ccc(Cl)c(Cl)c2)n(-c2ccccc2)n1	4351	-4	-1	?	?	-1
O=C(NC1CC1)C1CCN(Cc2cnn(-c3ccccc3)c2-n2cccc2)CC1	23345*	1	2	-4	-2	-1
CCOC(=O)NC(Nc1nc2ccccc2s1)(C(=O)OCC)C(F)(F)F (stereo unspecified)	25071*	-3	3	-8	-6	0
NS(=O)(=O)c1ccc(NC=C2C(=O)OC3(CCCCC3)OC2=O)cc1	16483*	0	-1	1	1	32*
COc1cc2c(cc1NC(=O)C(C)N1CCN(S(=O)(=O)c3ccc(C)c(C)c3)CC1)oc1ccccc12 (stereo unspecified)	16646*	0	-1	-2	1	10
CC(=O)c1sc(NC(=O)COc2ccccc2)nc1C	4318	0	-2	-1	0	10
O=C(O)C1CCCCC1C(=O)Nc1cccc2ccccc12 (stereo unspecified)	20285*	-6	12	6	6	4
CC1(C)NC(=O)N(CCOCCOc2ccc3ccccc3c2Br)C1=O	21501*	-1	-2	-10	-6	-5
O=C(OCCN1CCCCC1)c1ccc(O)cc1	21154*	1	3	5	3	-1
COc1cc2oc3ccc(C#Cc4ccc(N)cc4)cc3c(=O)c2cc1OC	3893	-4	8	5	1	24
Cc1ccc2nc(SCC(=O)N3CCCCCC3)nc(=O)n2c1	6249	1	0	2	0	19
Cn1c(SCC(=O)c2ccccc2)nnc1-c1ccc(O)cc1	20320*	1	-5	3	1	-16
CN(CC(=O)O/N=C(\N)c1cccc([N+](=O)[O-])c1)S(=O)(=O)c1ccccc1	17118*	-1	1	-7	-5	4
CC(C)CC(=O)NCCc1ccncc1	22906*	1	-1	0	1	-9
CC(C)(C)NC(=O)NC(=O)COC(=O)c1cccc(F)c1	2484	-1	2	-1	0	8
O/N=C(/c1ccccc1)c1cc2cc(Br)cc(Br)c2o1	3708	30*	0	10	0	5
CCN1CCN(c2cc(=O)n3ccccc3n2)CC1	3642	-2	7	-5	-2	13
CC(C)Oc1ccc(CSc2nnc3n(C)c(=O)c4c5c(sc4n23)CCCC5)cc1	24669*	-1	-3	0	?	4
CN(C)CCNC(=O)c1ccc2c(=O)n(Cc3ccc(Cl)cc3)c(=S)[nH]c2c1	4102	6	6	-5	2	12
SMILES	Autofluor counter	Anthrax LF prot	FBA Mtb inh	BoNT-F LC inh	BoNT-A LC inh2	GDH-TPI counter
O=C(/C=C/c1ccccc1Cl)N1CCN(c2ncccn2)CC1	2301	-2	3	2	0	5
CC(C)(C)S(=O)(=O)c1cnc(-c2ccc(Cl)cc2)nc1N	5269	-3	-1	4	0	5
Clc1ccccc1COc1ccc(/C=N/n2cnnc2)cc1	10422	1	1	-2	0	-6
O=C(CN1CCN(S(=O)(=O)N2CCCCC2)CC1)Nc1cc(Cl)ccc1Cl	3209	0	2	-15	-3	0
N#CCc1ccc(Oc2ccc([N+](=O)[O-])cn2)cc1	5812	-5	0	-3	0	7
Cc1ccsc1C=Nc1ccc(O)cc1	16460*	-3	4	-2	0	11
CCOCCC(=O)Nc1ccc2c(c1)c(=O)n(C)n2-c1ccccc1F	3634	-1	181*	0	1	12
CN(c1ccccc1)S(=O)(=O)c1cccc(C(=O)NC2CCCC2)c1	3498	1	-3	-1	0	6
COc1cc(C(=O)Nc2sc(C(=O)N3CCOCC3)c(C)c2C#N)cc(OC)c1OC	2282	2	2	6	0	21
O=S(=O)(N/N=C\c1cccnc1)c1ccccc1	2668	1	1	-2	0	5
COc1ccccc1C(=O)NC(CCSC)C(=O)NCC(c1cccs1)N(C)C (stereo unspecified)	6332	-2	1	2	2	-5
S=c1[nH]nc(CSc2nc3ccccc3s2)n1Cc1ccccc1	3019	1	4	7	0	5
O=C(OCc1ccccc1F)c1ccc2c(c1)-c1ccccc1C2=O	19102*	2	-2	0	3	-8
C=C(C)Cc1c(C)c(C#N)c2nc3ccccc3n2c1NCCCN(C)C	.	.	5	.	.	2
O=c1[nH]c2cc3c(cc2cc1C(c1nnnn1C1CCCCC1)N1CCSCC1)OCCO3 (stereo unspecified)	22680*	6	28*	0	3	20
Cc1ccc(Cn2nnc(C(=O)Nc3cccc(C)c3C)c2N)cc1	19408*	1	-2	2	?	-4
COn1c(-c2ccccc2)nc2c1CCc1c-2no[n+]1[O-]	2648	2	-1	-8	0	7
O=C(CCc1ccc(S(=O)(=O)N2CCOCC2)cc1)NCCc1ccccn1	21908*	-2	-1	-2	?	6
Cc1nnc(SCC(=O)N2CCOCC2)s1	19625*	-1	0	1	?	0
COc1nc(C#N)nc(N(C)C)n1	20512*	-2	-1	-1	0	5

Screening results deposited in PubChem by several laboratories.
